# Results as given in ChEMBL document CHEMBL3988442, “University of Dundee, Small-Polar-MMV Screening Library” (2021).
# Screen size: about 48,000 compounds; about 13,000 (27%) showed an effect of 50% or more. The list shows a part of the results.
# System: Wolbachia pipientis
# Assay: Anti-Wolbachia Cell-Based Screen
# Format: functional
# Parameters: scale not given: in the data most compounds retested in dose-response had high values
# Settings: 5 µM
row,SMILES,Percent Effect [%]
1,Cc1cc(C)n(CC(=O)N2CCC(c3nc(C)no3)CC2)n1,-3.198
2,COCCNc1c(-c2ccc(C)cc2)c(=O)c1=O,115.7
3,Cc1cc(C)c(S(=O)(=O)Nc2ccccc2CC(F)(F)F)cc1C(=O)O,3.88
4,Cc1ccc(N2CCCC(NCCS(C)(=O)=O)C2)nn1 (centres undefined),2.432
5,CSc1ccc(CNC2CCN(CCc3ccncc3)CC2)cc1,-23.46
6,O=C(C1CC2(CCNCC2)CN1)N1CCN(c2ccccc2)CC1 (centres undefined),-0.8952
7,O=C(N[C@@H]1CCN(c2ncc(Cl)cc2Cl)C[C@H]1O)c1cnccn1,-4.452
8,CCOC(=O)C1CN(C(=O)COC)Cc2ncn(CC)c21 (centres undefined),-5.507
9,O=C1CC2(CCCCN2C(=O)c2cccs2)CN1CC1CC1 (centres undefined),78.16
10,Cc1ccc2c(c1)SCC(=O)N2CC(=O)N1CCC[C@H]1c1nc(C)no1,9.485
11,CN(C)Cc1cnc2n1CCN(C(=O)Cc1ccc(F)cc1)CC2.O=C(O)C(F)(F)F,-6.028
12,Cc1ccc(C)c(C(NC(=O)C2CC2)c2cccnc2)c1 (centres undefined),-2.241
13,O=C(NCc1cccnc1)[C@H]1CC[C@@H]2[C@@H](CCN2c2ncccn2)O1.O=C(O)C(F)(F)F.O=C(O)C(F)(F)F,-7.451
14,Cc1nnc(CN2CCCC(CCc3ccccc3C(F)(F)F)C2)o1 (centres undefined),7.283
15,Cn1c(CN2CCOC[C@H]2c2nc(C(C)(C)C)co2)nc2ccccc21,-2.257
16,O=C(O)C(F)(F)F.O=C(c1ccoc1)N1CCCC2(CCC(=O)N2Cc2ccncc2)C1 (centres undefined),-1.829
17,Cc1ncc2c(n1)CN(CCOc1ccc3c(c1)CCC(=O)N3)CC2,3.437
18,COc1ccc(Br)cc1CC(=O)N1CCCC1,26.87
19,CCCc1cc(CN(C)C2CCSCC2)n[nH]1,-21.94
20,CN(C)C(=O)N1CCN(Cc2nnc(C(C)(C)C)o2)CC1,5.287
21,Cc1ccc2c(c1)C1(CCN(C(N)=O)CC1)CN2CC1CC1,104
22,O=C(CCCc1ccccc1)Nc1cnc(N2CCOCC2)nc1,-16.01
23,Cc1cc(N2CCc3c(ncn3C3CC3)C2)nc(N)n1,13.11
24,Cc1cc(N2CCCN(c3nc(C)nc(C)c3C)CC2)ccn1,23.81
25,CCCN1CCC(N2CCN(c3cccc(C)n3)CC2)CC1,3.962

row,SMILES,Percent Effect [%]
1,CN(Cc1ccc(F)cc1C#N)CC(F)(F)F,-4.053
2,Cc1nn(C2CCCC2)c2nc(C(C)(C)CN3CCN(C)CC3)[nH]c12,98.14
3,c1csc(CNc2ccccc2Cn2cncn2)c1,2.841
4,Cc1cnn(CC2CCCN2c2nn3cc(C)nc3s2)c1 (centres undefined),9.552
5,N#Cc1ccc(C(=O)N2CCCC3(C=Cc4ccccc4O3)CC2)cn1 (centres undefined),6.705
6,COCC[C@]1(O)CCN(C(=O)c2cnn(C)c2)C[C@H]1C,-13.07
7,Cn1ccnc1CN1CCC(F)(F)C2(CCN(c3cccnc3)C2)C1.O=C(O)C(F)(F)F.O=C(O)C(F)(F)F (centres undefined),75.41
8,O=C(c1ccnnc1)N1C[C@@H](OCC2CCOCC2)[C@H]2OCCC[C@H]21,-2.354
9,Cc1nc(C)n(CC2CCCCN2CC(=O)N(C)Cc2ccco2)n1 (centres undefined),-3.611
10,CCC(NC1CSCCSC1)c1ccc(S(C)(=O)=O)cc1 (centres undefined),107.2
11,COc1nc(C)cc(C)c1CNC(=O)N(C)Cc1cnn(C)c1,-3.346
12,CNC[C@H]1CC[C@H](c2cc(CN(C)C(=O)c3cnccn3)n(C)n2)CC1.Cl,49.34
13,O=C(O)CC(O)(CC(=O)O)C(=O)O.c1ccc(CC2CCN(Cc3ccnc(-c4cccnc4)n3)CC2)cc1,2.968
14,O=C1CCC[C@]2(CN(S(=O)(=O)N3CCCCC3)C[C@H]2c2cccnc2)N1,175
15,O=C1CSCN1CC(=O)N1CCCC1c1nc2ccccc2s1 (centres undefined),-3.784
16,CN1CCN(c2ccc(NC(=O)c3cccs3)c(C(F)(F)F)c2)CC1,-12.21
17,Cc1ccc(C(=O)N2CCOC(c3ncc(CN(C)C)[nH]3)C2)cc1F (centres undefined),86.38
18,CC(=O)N1[C@H](CN(C)C)C[C@@H]2CN(c3ncc(F)cn3)CC[C@@H]21.O=C(O)C(F)(F)F.O=C(O)C(F)(F)F,-11.57
19,CS(=O)(=O)N(Cc1ccon1)c1ccc2c(c1)OCO2,-10.09
20,Cc1ccc(C2CCCN2Cc2nc3c(cnn3C)c(=O)[nH]2)cc1C (centres undefined),2.271
21,Cn1ccc(C(=O)NCc2ccc(CN3CCCC3)cc2)cc1=O,100.9
22,CN(CCn1cccn1)S(=O)(=O)c1ccc(C#N)cc1,-4.99
23,CNC(=O)NC(=O)C(NCc1ccccc1)c1ccccc1 (centres undefined),7.195
24,CC1(C(=O)Nc2ccc(F)c(-n3cccc3)c2)CCOCC1,-9.431
25,CCOc1ccc(N(C)Cc2nc(C)c(C)o2)cc1,2.822

row,SMILES,Percent Effect [%]
1,CC(C)c1cc(NCC(O)c2ccccn2)n2nccc2n1 (centres undefined),16.27
2,CCN(CC1CCCO1)C(=O)Nc1cc(C(N)=O)ccc1OC (centres undefined),103.2
3,COCC1c2nnn(CC3CC3)c2CCN1C(=O)CS(C)(=O)=O (centres undefined),-0.612
4,O=C(CCc1ccc2c(c1)CCO2)Nc1nnn[nH]1,108.2
5,Cc1nc(CN(C)C2CCN(Cc3c(C)noc3C)C2)no1 (centres undefined),-3.836
6,OC1CCN(C2CCN(c3ccc(Cn4ccnc4)cn3)CC2)CC1,89.01
7,O=C(Nc1ccccc1OCCc1ccccn1)N1CCOCC(O)C1 (centres undefined),83.92
8,O=C(O)C(F)(F)F.O=C(O)C(F)(F)F.c1csc(CN2Cc3[nH]nc(COCC4CC4)c3C2)c1,-16.32
9,Cc1c(NCc2ccccc2C#N)cccc1S(=O)(=O)NC1CC1,7.829
10,O=C(Cc1cnccn1)N1CCC(c2nccn2CC2CC2)CC1,-28.72
11,FC1(F)CCN(Cc2ccncc2)CC12CCN(c1cccnc1)C2.O=C(O)C(F)(F)F.O=C(O)C(F)(F)F.O=C(O)C(F)(F)F (centres undefined),90.74
12,O=c1cc(-c2cccnc2)nc(-c2ccc(CN3CC[C@@H](O)C3)cc2)[nH]1,3.03
13,CN1CCC(N(C)CCC(=O)N2CCC(CCc3ccccc3)CC2)C1 (centres undefined),-7.751
14,Cc1cccc(C(=O)N2CCCCC2c2ccc(CN(C)C)cc2)c1 (centres undefined),14.25
15,O=C1CCCN1Cc1nc(-c2ccsc2)no1,-0.6709
16,Fc1ccc(N2CCCN(Cc3ccc(-c4cc[nH]n4)o3)CC2)cc1,76.67
17,O=C(O)C(F)(F)F.O=C(O)C(F)(F)F.c1cncc(-c2ncnc3c2CCN(Cc2ccsc2)CC3)c1,91.57
18,O=C(CCNCC(F)(F)F)N1CCC(Nc2cccnn2)CC1,-5.357
19,COCCC(=O)NCc1cccnc1-n1cnc2ccccc21,-10.59
20,NS(=O)(=O)N1CCc2ccc(NC(=O)Cc3ccc(F)cc3)cc21,-5.162
21,Cn1cc(C(=O)N[C@@H]2CN(CC3CCOCC3)[C@@H]3CCCO[C@@H]32)cn1.O=C(O)C(F)(F)F,-2.907
22,COc1ccc(C(C)N2CCC(OC)CC2)cc1Cl (centres undefined),17.11
23,CCC(CNC1CCN(C(=O)N(C)C)CC1)Oc1ccccc1C (centres undefined),14.11
24,C[C@H]1CN(C(=O)c2ccoc2)C[C@@]12CCN(CCN(C)C)C2=O.O=C(O)C(F)(F)F,113.7
